{"source": "the supplement of paper PMC8728848", "assay_in_all_cases": "glycan array binding signal (z-score within array); higher = stronger binding", "details_in_all_cases": "glycan notation: IUPAC condensed, linker removed", "key": {"[1]": {"molecular_target": "Fuc(a1-2)Gal(b1-3)GalNAc(b1-3)Gal(a1-4)Gal(b1-4)Glc", "how_it_was_run": "(§1)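 Glycan array data were curated from 3228 arrays in the Consortium for Functional Glycomics database and kept only where the protein sequence was available. Glycan names were converted to IUPAC-condensed notation, and columns mapping to the same glycan were averaged. The binding signal is a within-array Z-score, averaged across arrays of the same protein sequence at different concentrations or buffers and across linkers. Negative Z-scores can be read as non-binding.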"}, "[2]": {"molecular_target": "Fuc(a1-2)Gal(b1-3)[Fuc(a1-4)]GlcNAc(b1-2)Man(a1-3)[Fuc(a1-2)Gal(b1-3)[Fuc(a1-4)]GlcNAc(b1-2)Man(a1-6)]Man(b1-4)GlcNAc(b1-4)[Fuc(a1-6)]GlcNAc(b1-4)[Fuc(a1-6)]GlcNAc", "how_it_was_run": "as §1"}, "[3]": {"molecular_target": "Fuc(a1-2)[Gal(a1-3)]Gal(b1-3)GlcNAc(b1-3)GalNAc", "how_it_was_run": "as §1"}, "[4]": {"molecular_target": "Fuc(a1-2)[Gal(a1-3)]Gal(b1-4)GlcNAc(b1-6)GalNAc", "how_it_was_run": "as §1"}, "[5]": {"molecular_target": "Fuc(a1-2)[GalNAc(a1-3)]Gal(b1-3)GlcNAc", "how_it_was_run": "as §1"}, "[6]": {"molecular_target": "Fuc(a1-2)[GalNAc(a1-3)]Gal(b1-3)GlcNAc(b1-2)Man(a1-3)[Fuc(a1-2)[GalNAc(a1-3)]Gal(b1-3)GlcNAc(b1-2)Man(a1-6)]Man(b1-4)GlcNAc(b1-4)[Fuc(a1-6)]GlcNAc", "how_it_was_run": "as §1"}, "[7]": {"molecular_target": "Fuc(a1-3)[Gal(b1-4)]Glc6S", "how_it_was_run": "as §1"}, "[8]": {"molecular_target": "Fuc(a1-3)[Gal(b1-4)]GlcNAc(b1-2)Man(a1-3)[Fuc(a1-3)[Gal(b1-4)]GlcNAc(b1-2)Man(a1-6)]Man(b1-4)GlcNAc(b1-4)[Fuc(a1-6)]GlcNAc", "how_it_was_run": "as §1"}, "[9]": {"molecular_target": "Fuc(a1-3)[GalNAc(b1-4)]GlcNAc6S", "how_it_was_run": "as §1"}, "[10]": {"molecular_target": "Gal(a1-3)Gal(b1-3)GlcNAc(b1-2)Man(a1-3)[Gal(a1-3)Gal(b1-3)GlcNAc(b1-2)Man(a1-6)]Man(b1-4)GlcNAc(b1-4)GlcNAc", "how_it_was_run": "as §1"}, "[11]": {"molecular_target": "Gal(a1-3)Gal(b1-3)GlcNAc(b1-3)GalNAc", "how_it_was_run": "as §1"}, "[12]": {"molecular_target": "Gal(a1-3)Gal(b1-4)GlcNAc(b1-6)GalNAc", "how_it_was_run": "as §1"}, "[13]": {"molecular_target": "Gal(a1-3)Gal(b1-4)[Fuc(a1-3)]GlcNAc(b1-2)Man(a1-3)[Gal(a1-3)Gal(b1-4)[Fuc(a1-3)]GlcNAc(b1-2)Man(a1-6)]Man(b1-4)GlcNAc(b1-4)GlcNAc", "how_it_was_run": "as §1"}, "[14]": {"molecular_target": "Gal(a1-4)GlcNAc", "how_it_was_run": "as §1"}, "[15]": {"molecular_target": "Gal(a1-6)Glc", "how_it_was_run": "as §1"}, "[16]": {"molecular_target": "Gal(b1-3)GalNAc(b1-4)Gal(b1-4)Glc", "how_it_was_run": "as §1"}, "[17]": {"molecular_target": "Gal(b1-3)GlcNAc(a1-6)Gal(b1-4)GlcNAc", "how_it_was_run": "as §1"}, "[18]": {"molecular_target": "Gal(b1-3)GlcNAc(b1-3)Gal(b1-3)GlcNAc", "how_it_was_run": "as §1"}, "[19]": {"molecular_target": "Gal(b1-3)GlcNAc(b1-3)Gal(b1-4)GlcNAc", "how_it_was_run": "as §1"}, "[20]": {"molecular_target": "Gal(b1-3)GlcNAc(b1-3)Gal(b1-4)[Fuc(a1-3)]GlcNAc(b1-6)[Gal(b1-3)GlcNAc(b1-3)]Gal(b1-4)Glc", "how_it_was_run": "as §1"}, "[21]": {"molecular_target": "Gal(b1-3)[Fuc(a1-4)]GlcNAc(b1-2)Man", "how_it_was_run": "as §1"}, "[22]": {"molecular_target": "Gal(b1-3)[Fuc(a1-4)]GlcNAc(b1-3)Gal(b1-4)[Fuc(a1-3)]GlcNAc", "how_it_was_run": "as §1"}, "[23]": {"molecular_target": "Gal(b1-3)[Neu5Ac(a2-6)]GalNAc", "how_it_was_run": "as §1"}, "[24]": {"molecular_target": "Gal(b1-4)GlcNAc(b1-2)Man(a1-3)[Gal(b1-4)GlcNAc(b1-2)Man(a1-6)][GlcNAc(b1-4)]Man(b1-4)GlcNAc(b1-4)[Fuc(a1-6)]GlcNAc", "how_it_was_run": "as §1"}, "[25]": {"molecular_target": "Gal(b1-4)GlcNAc(b1-2)Man(a1-3)[GlcNAc(b1-4)][Gal(b1-4)GlcNAc(b1-2)Man(a1-6)]Man(b1-4)GlcNAc(b1-4)GlcNAc", "how_it_was_run": "as §1"}, "[26]": {"molecular_target": "Gal(b1-4)GlcNAc(b1-2)Man(a1-3)[Man(a1-6)]Man(b1-4)GlcNAc(b1-4)GlcNAc", "how_it_was_run": "as §1"}, "[27]": {"molecular_target": "Gal(b1-4)GlcNAc(b1-2)[Gal(b1-4)GlcNAc(b1-4)]Man(a1-3)[GlcNAc(b1-4)][Gal(b1-4)GlcNAc(b1-2)Man(a1-6)]Man(b1-4)GlcNAc(b1-4)GlcNAc", "how_it_was_run": "as §1"}, "[28]": {"molecular_target": "Gal(b1-4)GlcNAc(b1-2)[Gal(b1-4)GlcNAc(b1-6)]Man(a1-6)[Gal(b1-4)GlcNAc(b1-2)Man(a1-3)]Man(b1-4)GlcNAc(b1-4)[Fuc(a1-6)]GlcNAc", "how_it_was_run": "as §1"}, "[29]": {"molecular_target": "Gal(b1-4)GlcNAc(b1-3)Gal(b1-4)GlcNAc(b1-2)[Gal(b1-4)GlcNAc(b1-3)Gal(b1-4)GlcNAc(b1-6)]Man(a1-6)[Gal(b1-4)GlcNAc(b1-3)Gal(b1-4)GlcNAc(b1-2)Man(a1-3)]Man(b1-4)GlcNAc(b1-4)GlcNAc", "how_it_was_run": "as §1"}, "[30]": {"molecular_target": "Gal(b1-4)GlcNAc(b1-3)Gal(b1-4)GlcNAc(b1-3)Gal(b1-4)GlcNAc(b1-3)Gal(b1-4)GlcNAc(b1-2)Man(a1-3)[Gal(b1-4)GlcNAc(b1-3)Gal(b1-4)GlcNAc(b1-3)Gal(b1-4)GlcNAc(b1-3)Gal(b1-4)GlcNAc(b1-2)Man(a1-6)]Man(b1-4)GlcNAc(b1-4)GlcNAc", "how_it_was_run": "as §1"}}, "note": "Many of the other results were omitted from the sample, so the strongest signals are more common in it than they were.", "data": [{"binder": "Epa3to1 (Candida glabrata) (protein) MGSSHHHHHHSSGLVPRGSHMKRELSSQNPFGYPIGCSPQDVAIIPGLTMELYSYPIVSGTPPNCYDASYVDPEYPRTGYLKRKMVGKSTGVTGNLNYKYSVEKACMVKYGNLPAGYNYNEPLTVSNFTMILYGYFKAQTTGLHTFFVNADDLLYINFGAGNAFDCCKREDSKTKLGEYVAYDIWHVDSSKNKVSLFLEKDLYYPIRMFFNNREYDSSLDLSFSVNGATDQISDFSGYLYSVPDQPDTCPAHIGYDTTCR", "values": [{"measurement": "glycan array binding signal (z-score)", "setting": "[1]", "value": -0.161}, {"measurement": "glycan array binding signal (z-score)", "setting": "[2]", "value": -0.07}, {"measurement": "glycan array binding signal (z-score)", "setting": "[3]", "value": -0.274}, {"measurement": "glycan array binding signal (z-score)", "setting": "[4]", "value": -0.462}, {"measurement": "glycan array binding signal (z-score)", "setting": "[5]", "value": 0.225}, {"measurement": "glycan array binding signal (z-score)", "setting": "[6]", "value": -0.204}, {"measurement": "glycan array binding signal (z-score)", "setting": "[7]", "value": 0.568}, {"measurement": "glycan array binding signal (z-score)", "setting": "[8]", "value": 0.093}, {"measurement": "glycan array binding signal (z-score)", "setting": "[9]", "value": -0.498}, {"measurement": "glycan array binding signal (z-score)", "setting": "[10]", "value": 0.169}, {"measurement": "glycan array binding signal (z-score)", "setting": "[11]", "value": -0.594}, {"measurement": "glycan array binding signal (z-score)", "setting": "[12]", "value": 0.248}, {"measurement": "glycan array binding signal (z-score)", "setting": "[13]", "value": -0.206}, {"measurement": "glycan array binding signal (z-score)", "setting": "[14]", "value": 3.41}, {"measurement": "glycan array binding signal (z-score)", "setting": "[15]", "value": 1.7}, {"measurement": "glycan array binding signal (z-score)", "setting": "[16]", "value": 5.3}, {"measurement": "glycan array binding signal (z-score)", "setting": "[17]", "value": 0.409}, {"measurement": "glycan array binding signal (z-score)", "setting": "[18]", "value": -0.713}, {"measurement": "glycan array binding signal (z-score)", "setting": "[19]", "value": -0.502}, {"measurement": "glycan array binding signal (z-score)", "setting": "[20]", "value": -0.061}, {"measurement": "glycan array binding signal (z-score)", "setting": "[21]", "value": -0.37}, {"measurement": "glycan array binding signal (z-score)", "setting": "[22]", "value": -0.87}, {"measurement": "glycan array binding signal (z-score)", "setting": "[23]", "value": 5.48}, {"measurement": "glycan array binding signal (z-score)", "setting": "[24]", "value": -0.745}, {"measurement": "glycan array binding signal (z-score)", "setting": "[25]", "value": -0.291}, {"measurement": "glycan array binding signal (z-score)", "setting": "[26]", "value": 3.23}, {"measurement": "glycan array binding signal (z-score)", "setting": "[27]", "value": 0.229}, {"measurement": "glycan array binding signal (z-score)", "setting": "[28]", "value": 0.071}, {"measurement": "glycan array binding signal (z-score)", "setting": "[29]", "value": 7.55}, {"measurement": "glycan array binding signal (z-score)", "setting": "[30]", "value": -0.05}]}]}
